Data as given in the supplement of paper PMC10849652.
Targets with a hit are over-represented here; the source holds about 8,800 in all. About 0.5% of all pairs of compound and target were hits. Unmarked numbers belong to inactive results.

Experiments:
Assay in all cases: log2 fold change, soluble protein after heating vs DMSO (PISA); higher = thermal stabilisation; K562 lysate, 10 uM; active = over 0.2 and 3.5 SD of the protein, either way, in both replicates (recomputed)
lapatinib = compound: CS(=O)(=O)CCNCc1ccc(-c2ccc3ncnc(Nc4ccc(OCc5cccc(F)c5)c(Cl)c4)c3c2)o1 [lapatinib]
Outline: (§1)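 K562 pellets were dounce-homogenised in PBS pH 7.4 with 1 mM MgCl2, and the crude extract at 1 mg/mL protein was treated with 10 μM compound for 30 min. Aliquots were heated for 3 min across 48°C-58°C, pooled, and brought to 0.5% NP-40 at 4°C; soluble protein was the supernatant after 21,000xg for 90 min. Soluble protein was quantified by TMTpro 16plex LC-MS/MS with channel sums equalised, and reported as log2 fold change in thermal stability against DMSO controls, with values from duplicates.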

pictilisib = compound: CS(=O)(=O)N1CCN(Cc2cc3nc(-c4cccc5[nH]ncc45)nc(N4CCOCC4)c3s2)CC1 [pictilisib]
Outline: as §1

crizotinib = compound: C[C@@H](Oc1cc(-c2cnn(C3CCNCC3)c2)cnc1N)c1c(Cl)ccc(F)c1Cl [crizotinib]
Outline: as §1

[1] = compound: C[C@H](C1=CC=C(C=C1)C(=O)NC2=C3C=CNC3=NC=C2)N
Outline: as §1

duvelisib = compound: C[C@H](Nc1ncnc2nc[nH]c12)c1cc2cccc(Cl)c2c(=O)n1-c1ccccc1 [duvelisib]
Outline: as §1

gandotinib = compound: Cc1cc(Nc2cc(CN3CCOCC3)c3nc(C)c(Cc4ccc(Cl)cc4F)n3n2)n[nH]1 [gandotinib]
Outline: as §1

tozasertib = compound: Cc1cc(Nc2cc(N3CCN(C)CC3)nc(Sc3ccc(NC(=O)C4CC4)cc3)n2)n[nH]1 [tozasertib]
Outline: as §1

doramapimod = compound: Cc1ccc(-n2nc(C(C)(C)C)cc2NC(=O)Nc2ccc(OCCN3CCOCC3)c3ccccc23)cc1 [doramapimod]
Outline: as §1

bafetinib = compound: Cc1ccc(NC(=O)c2ccc(CN3CC[C@H](N(C)C)C3)c(C(F)(F)F)c2)cc1Nc1nccc(-c2cncnc2)n1 [bafetinib]
Outline: as §1

[2] = compound: Cc1cccc(CC(=O)N2CCc3c2ccc(-c2cn(C)c4ncnc(N)c24)c3F)n1
Outline: as §1

nilotinib = compound: Cc1cn(-c2cc(NC(=O)c3ccc(C)c(Nc4nccc(-c5cccnc5)n4)c3)cc(C(F)(F)F)c2)cn1 [nilotinib]
Outline: as §1

[3] = compound: Cc1nc(Nc2n[nH]c3c2CN(C(=O)N[C@H](CN(C)C)c2ccccc2)C3(C)C)c2sccc2n1
Outline: as §1

dasatinib = compound: Cc1nc(Nc2ncc(C(=O)Nc3c(C)cccc3Cl)s2)cc(N2CCN(CCO)CC2)n1 [dasatinib]
Outline: as §1

[4] = compound: Cc1ncc(-c2ccnc(Nc3ccc(S(C)(=O)=O)cc3)n2)n1C(C)C
Outline: as §1

[5] = compound: Cn1cc(-c2ccc3c(c2)CCN3C(=O)Cc2cccc(C(F)(F)F)c2)c2c(N)ncnc21
Outline: as §1

quisinostat = compound: Cn1cc(CNCC2CCN(c3ncc(C(=O)NO)cn3)CC2)c2ccccc21 [quisinostat]
Outline: as §1

tipifarnib = compound: Cn1cncc1[C@@](N)(c1ccc(Cl)cc1)c1ccc2c(c1)c(-c1cccc(Cl)c1)cc(=O)n2C [tipifarnib]
Outline: as §1

[6] = compound: NC(=O)Nc1cc(-c2cccc(F)c2)sc1C(=O)N[C@H]1CCCNC1
Outline: as §1

[7] = compound: NC(=O)c1cnc(N[C@@H]2CCCC[C@@H]2N)nc1Nc1cccc(-n2nccn2)c1
Outline: as §1

[8] = compound: NC1(c2ccc(-c3nc4ccn5c(=O)[nH]nc5c4cc3-c3ccccc3)cc2)CCC1
Outline: as §1

Sequence of UniProt Q92769 (Q92769 whole entry, looked up): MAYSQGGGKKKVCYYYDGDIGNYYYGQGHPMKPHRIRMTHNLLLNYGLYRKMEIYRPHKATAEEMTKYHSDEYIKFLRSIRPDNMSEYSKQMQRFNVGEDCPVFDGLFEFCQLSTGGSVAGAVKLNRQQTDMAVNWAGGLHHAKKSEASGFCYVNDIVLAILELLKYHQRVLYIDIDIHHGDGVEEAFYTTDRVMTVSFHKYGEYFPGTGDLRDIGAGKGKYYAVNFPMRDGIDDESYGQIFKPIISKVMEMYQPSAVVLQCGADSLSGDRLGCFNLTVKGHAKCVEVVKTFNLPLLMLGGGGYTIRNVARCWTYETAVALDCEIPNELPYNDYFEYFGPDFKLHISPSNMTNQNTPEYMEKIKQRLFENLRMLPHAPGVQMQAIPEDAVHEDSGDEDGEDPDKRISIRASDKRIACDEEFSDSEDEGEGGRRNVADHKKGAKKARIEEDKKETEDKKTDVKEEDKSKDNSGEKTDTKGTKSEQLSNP
Sequence of UniProt Q9BVP2 (Q9BVP2 whole entry, looked up): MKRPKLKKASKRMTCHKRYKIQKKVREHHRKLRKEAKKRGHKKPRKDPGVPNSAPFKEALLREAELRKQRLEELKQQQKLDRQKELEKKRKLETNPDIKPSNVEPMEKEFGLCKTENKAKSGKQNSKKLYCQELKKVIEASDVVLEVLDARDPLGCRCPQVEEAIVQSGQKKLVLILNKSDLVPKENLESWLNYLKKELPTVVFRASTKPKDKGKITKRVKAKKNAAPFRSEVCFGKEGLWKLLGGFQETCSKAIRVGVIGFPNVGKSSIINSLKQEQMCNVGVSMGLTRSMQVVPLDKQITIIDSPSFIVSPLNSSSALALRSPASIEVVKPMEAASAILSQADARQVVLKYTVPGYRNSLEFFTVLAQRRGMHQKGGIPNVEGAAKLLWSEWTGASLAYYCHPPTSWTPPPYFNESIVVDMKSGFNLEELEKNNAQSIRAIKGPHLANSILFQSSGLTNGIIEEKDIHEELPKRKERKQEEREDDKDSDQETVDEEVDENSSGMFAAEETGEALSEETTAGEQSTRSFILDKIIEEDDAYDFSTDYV
Sequence of UniProt Q9H6K1 (Q9H6K1 whole entry, looked up): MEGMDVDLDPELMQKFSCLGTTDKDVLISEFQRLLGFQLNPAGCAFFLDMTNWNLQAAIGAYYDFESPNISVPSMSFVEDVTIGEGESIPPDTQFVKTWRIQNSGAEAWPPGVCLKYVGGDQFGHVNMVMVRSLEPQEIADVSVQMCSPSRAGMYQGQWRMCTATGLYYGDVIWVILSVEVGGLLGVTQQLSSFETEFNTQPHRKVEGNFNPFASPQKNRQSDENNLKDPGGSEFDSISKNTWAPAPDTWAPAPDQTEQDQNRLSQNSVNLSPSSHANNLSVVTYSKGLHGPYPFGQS
Sequence of UniProt Q9BQQ3 (Q9BQQ3 whole entry, looked up): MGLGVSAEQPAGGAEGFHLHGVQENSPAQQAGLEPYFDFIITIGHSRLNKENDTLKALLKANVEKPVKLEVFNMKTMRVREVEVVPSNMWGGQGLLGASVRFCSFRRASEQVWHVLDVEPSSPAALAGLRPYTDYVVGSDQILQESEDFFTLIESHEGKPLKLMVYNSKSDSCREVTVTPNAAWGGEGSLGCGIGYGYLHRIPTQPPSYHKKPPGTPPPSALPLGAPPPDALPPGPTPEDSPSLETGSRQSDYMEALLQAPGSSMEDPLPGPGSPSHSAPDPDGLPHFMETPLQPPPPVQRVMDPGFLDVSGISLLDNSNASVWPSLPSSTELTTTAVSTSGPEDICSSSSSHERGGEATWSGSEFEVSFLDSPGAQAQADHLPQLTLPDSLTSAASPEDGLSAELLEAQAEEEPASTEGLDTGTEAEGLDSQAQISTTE
Sequence of UniProt Q99795 (Q99795 whole entry, looked up): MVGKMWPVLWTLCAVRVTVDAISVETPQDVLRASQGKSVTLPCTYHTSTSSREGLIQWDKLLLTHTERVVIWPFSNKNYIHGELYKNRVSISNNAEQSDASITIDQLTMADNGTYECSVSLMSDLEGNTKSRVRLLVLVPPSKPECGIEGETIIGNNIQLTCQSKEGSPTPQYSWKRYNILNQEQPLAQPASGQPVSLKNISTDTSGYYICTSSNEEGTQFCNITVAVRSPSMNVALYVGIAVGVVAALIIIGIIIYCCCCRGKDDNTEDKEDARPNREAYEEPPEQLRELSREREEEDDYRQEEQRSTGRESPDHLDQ
Sequence of UniProt Q8NEC7 (Q8NEC7 whole entry, looked up): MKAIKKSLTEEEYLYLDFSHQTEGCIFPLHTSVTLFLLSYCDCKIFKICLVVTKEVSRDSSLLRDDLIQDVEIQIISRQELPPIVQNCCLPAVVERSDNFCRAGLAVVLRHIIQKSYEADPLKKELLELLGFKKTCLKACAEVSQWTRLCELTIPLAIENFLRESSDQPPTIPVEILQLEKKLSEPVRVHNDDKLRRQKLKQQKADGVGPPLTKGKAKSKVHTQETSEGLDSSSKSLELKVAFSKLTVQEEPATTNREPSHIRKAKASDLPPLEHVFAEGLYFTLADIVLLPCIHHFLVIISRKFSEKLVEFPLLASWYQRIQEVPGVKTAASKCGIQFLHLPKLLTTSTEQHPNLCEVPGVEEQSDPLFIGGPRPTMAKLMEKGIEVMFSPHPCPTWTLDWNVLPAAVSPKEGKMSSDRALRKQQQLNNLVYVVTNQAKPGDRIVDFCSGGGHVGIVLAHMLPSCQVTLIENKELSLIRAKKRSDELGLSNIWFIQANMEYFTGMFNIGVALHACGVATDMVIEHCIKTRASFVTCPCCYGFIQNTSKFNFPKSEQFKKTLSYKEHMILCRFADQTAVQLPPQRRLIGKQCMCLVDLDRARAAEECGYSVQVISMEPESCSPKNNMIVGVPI
Sequence of UniProt O60547 (O60547 whole entry, looked up): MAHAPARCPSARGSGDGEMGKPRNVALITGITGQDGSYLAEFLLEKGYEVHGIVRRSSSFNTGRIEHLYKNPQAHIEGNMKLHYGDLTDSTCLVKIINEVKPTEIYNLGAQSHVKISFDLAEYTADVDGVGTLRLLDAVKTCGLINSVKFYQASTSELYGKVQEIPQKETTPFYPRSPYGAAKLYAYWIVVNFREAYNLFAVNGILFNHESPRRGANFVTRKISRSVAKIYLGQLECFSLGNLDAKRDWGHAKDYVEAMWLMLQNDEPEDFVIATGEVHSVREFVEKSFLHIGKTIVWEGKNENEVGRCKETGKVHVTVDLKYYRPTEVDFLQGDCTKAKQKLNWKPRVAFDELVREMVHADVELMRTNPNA
Sequence of UniProt O94927 (O94927 whole entry, looked up): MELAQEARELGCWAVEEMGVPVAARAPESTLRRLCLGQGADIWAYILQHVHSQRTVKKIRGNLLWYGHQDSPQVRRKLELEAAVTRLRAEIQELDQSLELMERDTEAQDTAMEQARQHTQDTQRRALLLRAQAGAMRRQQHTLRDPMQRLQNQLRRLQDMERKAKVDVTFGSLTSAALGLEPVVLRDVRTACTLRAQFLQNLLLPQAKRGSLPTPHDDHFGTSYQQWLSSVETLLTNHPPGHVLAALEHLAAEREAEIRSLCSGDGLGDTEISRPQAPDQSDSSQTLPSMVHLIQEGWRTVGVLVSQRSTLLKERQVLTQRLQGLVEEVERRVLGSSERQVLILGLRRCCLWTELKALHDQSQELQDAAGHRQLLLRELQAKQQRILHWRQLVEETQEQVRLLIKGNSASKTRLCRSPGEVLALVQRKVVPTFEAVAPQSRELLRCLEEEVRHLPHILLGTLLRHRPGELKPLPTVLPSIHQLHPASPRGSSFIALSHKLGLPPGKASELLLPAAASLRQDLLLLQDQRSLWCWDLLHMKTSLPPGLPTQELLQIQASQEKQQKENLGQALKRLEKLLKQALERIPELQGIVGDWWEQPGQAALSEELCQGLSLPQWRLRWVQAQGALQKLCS

Row | Target | log2 fold change (lapatinib) | log2 fold change (pictilisib) | log2 fold change (crizotinib) | log2 fold change [1] | log2 fold change (duvelisib) | log2 fold change (gandotinib) | log2 fold change (tozasertib) | log2 fold change (doramapimod) | log2 fold change (bafetinib) | log2 fold change [2] | log2 fold change (nilotinib) | log2 fold change [3] | log2 fold change (dasatinib) | log2 fold change [4] | log2 fold change [5] | log2 fold change (quisinostat) | log2 fold change (tipifarnib) | log2 fold change [6] | log2 fold change [7] | log2 fold change [8]
1 | GSTCD (UniProt Q8NEC7) | -0.006 | -0.015 | -0.037 | -0.058 | 0.09 | 0.036 | -0.037 | 0 | -0.053 | 0.01 | 0.039 | -0.04 | -0.003 | -0.005 | -0.098 | -0.053 | 0.01 | 0.08 | -0.014 | -0.008
2 | HDAC2 (UniProt Q92769) | -0.006 | 0.002 | 0.057 | -0.047 | -0.028 | 0.018 | 0.014 | -0.05 | -0.021 | 0.028 | -0.022 | 0.014 | -0.024 | -0.013 | 0.044 | 0.635 (active) | -0.011 | 0.018 | 0.001 | -0.031
3 | GNL3 (UniProt Q9BVP2) | -0.058 | -0.018 | -0.134 | 0.097 | 0.004 | -0.115 | -0.013 | 0.039 | -0.128 | -0.031 | 0.008 | -0.022 | -0.005 | 0.029 | -0.003 | -0.164 | 0.013 | 0.038 | 0.022 | -0.031
4 | HAUS5 (UniProt O94927) | -0.036 | -0.017 | -0.071 | 0.05 | 0.044 | -0.098 | -0.002 | 0.032 | -0.042 | -0.029 | -0.014 | 0.01 | -0.071 | -0.011 | -0.015 | -0.11 | 0.006 | 0.079 | 0.004 | -0.02
5 | ILRUN (UniProt Q9H6K1) | -0.045 | -0.033 | 0.009 | -0.025 | 0.016 | 0.012 | 0.013 | -0.028 | -0.023 | -0.017 | -0.12 | -0.038 | -0.003 | -0.073 | 0.005 | -0.047 | -0.012 | 0.033 | 0.041 | -0.038
6 | GMDS (UniProt O60547) | -0.019 | -0.035 | -0.01 | 0.004 | 0.012 | -0.013 | -0.016 | 0.018 | 0.001 | -0.021 | -0.023 | 0.05 | -0.043 | -0.03 | -0.013 | -0.041 | 0.029 | 0.038 | -0.005 | -0.029
7 | GPA33 (UniProt Q99795) | -0.064 | 0.059 |  | -0.584 (active) | 0.154 | 0.567 (active) | -0.015 |  | -0.051 | 0.554 | -0.085 | -0.093 | -0.077 | -0.023 | -0.09 |  | 0.022 |  | -0.045 | 0.047
8 | GORASP1 (UniProt Q9BQQ3) | -0.031 |  | 0.015 | -0.103 | -0.018 | 0.002 | -0.087 | 0.015 |  | -0.028 | 0.011 | -0.02 | -0.019 | 0.034 | 0.048 | 0.034 | -0.006 | -0.071 | 0.177 | -0.11
9 | HNRNPL, A0A3B3ITJ4 | -0.011 | -0.002 |  |  |  |  |  |  | -0.083 |  |  |  |  |  |  |  |  |  | 0.019 | 
